Test systems include DU-145 prostate; K-562 leukemia; MALME-3M melanoma; MDA-MB-231 breast; SF-268 CNS; SF-295 CNS; SF-539 CNS; UACC-257 melanoma.
Holding throughout (assay): NCI-60 one-dose screen, 48 h (100 = growth as untreated, 0 = no growth, -100 = all killed)
Conditions in all cases: 10 µM unless noted

Molecules are shown by their SMILES. Compounds without any hit were thinned out: in the full panel of roughly 83,000, 20% have a hit.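 How to read the values: 0–100, growth inhibition (40 = 60% inhibited); 0, no net growth; -100 to 0, cell death (-40 = 40% of starting cells died; -100 = all dead).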 Unmarked numbers belong to inactive results. Active and inactive are the calls of the source. The calls were made as follows: active = growth percent below 10; inactive = the rest.

For the molecule `C=CCn1c(SCC(=O)Nc2ccc(C(=O)/C=C/c3cc(OC)c(OC)c(OC)c3)cc2)nnc1-c1c[nH]c2ccccc12`, the growth in the assay with DU-145 prostate was 13.2%; with K-562 leukemia, 3.04% (active); in the assay on MALME-3M melanoma it was 68.6%; with MDA-MB-231 breast, 23%; with SF-268 CNS it was 33.1%; in the assay with SF-295 CNS it was 68.1%. In addition, the growth is -16.2% (active) in the assay with SF-539 CNS and 73% in the assay with UACC-257 melanoma.

Regarding `COc1ccccc1-n1cc(C#N)c(N)c1C(=O)c1ccc(Cl)cc1`, the growth is 93.8% with DU-145 prostate; 20.8% in the assay with K-562 leukemia; 59.5% with MALME-3M melanoma; 68.2% in the assay on MDA-MB-231 breast; 85.2% with SF-268 CNS; 78.8% in the assay on SF-295 CNS. Moreover, the growth was 91.8% in the assay on SF-539 CNS and 87.5% in the assay with UACC-257 melanoma.

On to `Cn1ccnc1C(=O)/C=C/c1ccc(CNC(=O)c2ccc(S(F)(F)(F)(F)F)cc2)cc1`, for which the growth was 13.8% in the assay on DU-145 prostate; 18.9% in the assay on K-562 leukemia; 89.9% with MALME-3M melanoma; 5.17% (active) in the assay with MDA-MB-231 breast; 6.38% (active) with SF-268 CNS; 26.8% in the assay on SF-295 CNS. The growth with SF-539 CNS is -36% (active); in the assay on UACC-257 melanoma, 89.9%.

Turning to `COc1ccccc1NC1=C(Cl)C(=O)c2nc(C)ccc2C1=O`, the growth with DU-145 prostate is -57.3% (active); in the assay on K-562 leukemia, -21.1% (active); in the assay on MALME-3M melanoma, -55.9% (active); with MDA-MB-231 breast, -57.3% (active); with SF-268 CNS, 47.4%; in the assay with SF-295 CNS, 96.6%. Moreover, the results for the growth in the assay on SF-539 CNS and in the assay with UACC-257 melanoma were 1.78% (active) and -82.7% (active), respectively.

Turning to `CC(Nc1c(C#N)cnc2ccc(-c3cnc(N)nc3)cc12)c1ccccc1` (stereo not given), the growth in the assay with DU-145 prostate is 17.3%; in the assay with K-562 leukemia it was 22.5%; with MALME-3M melanoma, 0.078% (active); in the assay with MDA-MB-231 breast it was 19.1%; in the assay on SF-268 CNS, 13.4%; in the assay with SF-295 CNS, -17% (active). The growth with SF-539 CNS is 2.6% (active); with UACC-257 melanoma, 34.1%.

`O=C(O)c1ccc(-n2cc(CNc3cccc(Cl)c3)c(-c3ccc(F)cc3)n2)cc1`: the growth with DU-145 prostate was 102%; in the assay on K-562 leukemia it was 76.4%; with MALME-3M melanoma, 82.8%; with MDA-MB-231 breast, 91.7%; in the assay with SF-268 CNS it was 109%; in the assay with SF-295 CNS it was 87.6%. The results for the growth in the assay with SF-539 CNS and with UACC-257 melanoma were 96.1% and 96.8%, respectively.

In the case of `C=C(C=O)[C@@H]1CC[C@]2(C)[C@H](C(=O)C=C3[C@H]4C[C@](C)(C(=O)OC)CC[C@]4(C)CC[C@]32C)[C@@]1(C)CCC#N`, the growth in the assay with DU-145 prostate was 6.32% (active); with K-562 leukemia, 5.75% (active); in the assay with MALME-3M melanoma it was -49.8% (active); with MDA-MB-231 breast, -19% (active); in the assay on SF-268 CNS, 32%; with SF-295 CNS it was 28.4%. Moreover, the growth is -29.1% (active) in the assay on SF-539 CNS and -13.6% (active) in the assay on UACC-257 melanoma.

For `Cc1nc(-c2ccccc2O)ccc1C(=O)N=Nc1c(O)[nH]c2ccc(Br)cc12`, the growth was 113% in the assay with DU-145 prostate; 113% in the assay with K-562 leukemia; 85.4% in the assay on MALME-3M melanoma; 87.6% in the assay with MDA-MB-231 breast; 96.7% in the assay with SF-268 CNS; 104% with SF-295 CNS. Further, the growth in the assay on SF-539 CNS is 95.7%; in the assay on UACC-257 melanoma, 104%.

In the case of `Cc1ccc(-c2nnc(SCc3ccc(O)c4ncccc34)o2)cc1`, the growth in the assay on DU-145 prostate was 28.7%; in the assay with K-562 leukemia, 11.3%; with MALME-3M melanoma, 1.77% (active); in the assay on MDA-MB-231 breast it was 41.7%; in the assay on SF-268 CNS it was 21.2%; in the assay on SF-295 CNS, 5.77% (active). Further, the growth is 14.9% in the assay with SF-539 CNS and 9.75% (active) in the assay on UACC-257 melanoma.

As to `COc1cc(/C=C2\C(=O)Nc3cc(Cl)ccc32)ccc1OCc1ccc(F)cc1`, the growth with DU-145 prostate was 104%; in the assay with K-562 leukemia, 97.7%; in the assay on MALME-3M melanoma, 92.7%; in the assay with MDA-MB-231 breast, 92.1%; with SF-268 CNS, 101%; in the assay on SF-295 CNS it was 97.1%. Moreover, the values for the growth with SF-539 CNS and in the assay on UACC-257 melanoma were 95% and 109%, respectively.

`COc1cc(/C=N/NC(=O)c2cn(C3CC3)c3c(OC)c(N4CC5CCCNC5C4)c(F)cc3c2=O)ccc1O` (stereo not given): the growth in the assay on DU-145 prostate was 46.5%; with K-562 leukemia, -25.5% (active); in the assay on MALME-3M melanoma, 89.2%; in the assay with MDA-MB-231 breast, -27.4% (active); in the assay with SF-268 CNS, 82.1%; in the assay with SF-295 CNS, 100%. For the same molecule, the values for the growth in the assay with SF-539 CNS and in the assay on UACC-257 melanoma were -9.11% (active) and 104%, respectively.

Take `COc1cccc(O)c1/C=C(/C)c1ccc2c(OC)cccc2[o+]1`: the growth in the assay on DU-145 prostate was 111%; in the assay on K-562 leukemia it was 95.6%; in the assay with MALME-3M melanoma, 96.8%; in the assay on MDA-MB-231 breast, 101%; in the assay on SF-268 CNS, 100%; with SF-295 CNS it was 99.1%. Further, the figures for the growth in the assay on SF-539 CNS and in the assay on UACC-257 melanoma were 93.2% and 118%, respectively.

`NC(N)=Nc1ccc(Oc2cccc(NC(N)=Nc3ccc(I)cc3F)c2)cc1`: the growth in the assay with DU-145 prostate was 97.6%; in the assay on K-562 leukemia it was 69.9%; in the assay on MALME-3M melanoma, 83%; in the assay with MDA-MB-231 breast it was 83.6%; with SF-268 CNS, 36.4%; with SF-295 CNS, 77.3%. Also, the growth with SF-539 CNS is 62.6%; in the assay with UACC-257 melanoma it was 86.4%.

As to `COc1ccc(NC2=C(Cl)C(=O)c3nc(C)ccc3C2=O)cc1OC`, the growth is 93% in the assay with DU-145 prostate; 7.18% (active) with K-562 leukemia; 94.5% in the assay with MALME-3M melanoma; 73% with MDA-MB-231 breast; 84.7% with SF-268 CNS; 104% in the assay with SF-295 CNS. The growth with SF-539 CNS is 103%; in the assay with UACC-257 melanoma, 91%.

On to `O=C1[C@@H]2Cc3c([nH]c4ccccc34)[C@H](c3c(Cl)cccc3Cl)N2C(=O)CN1C1CCN(CC2CCCCC2)CC1`, for which the growth in the assay on DU-145 prostate is 34.4%; with K-562 leukemia it was 1.73% (active); in the assay on MALME-3M melanoma, 80.6%; in the assay on MDA-MB-231 breast it was 50%; in the assay with SF-268 CNS, 75.2%; in the assay on SF-295 CNS, 105%. The growth was 68.8% with SF-539 CNS and 91.4% in the assay on UACC-257 melanoma.
